TDP1 cell noCPT: qHTS for Inhibitors of human tyrosyl-DNA phosphodiesterase 1 (TDP1): qHTS in cells in absence of CPT | DT40 Tdp1-/- hTDP1 cells, no CPT, ATP luminescence, 48 h | Potency, µM (doses to about 46.2 µM), most hits filed as inhibitors | actives 15% (n = 420,000) | AID 686978, 2013; note: nearly all actives have a fitted effect of over 55% in size
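Chicken DT40 Tdp1-/- cells stably complemented with human TDP1 were seeded at 400 cells/well with DMSO in place of 20 nM camptothecin. After compound pinning, cells grew at least 48 hr at 37 °C; viability read by CellTiter-Glo luminescence.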
VP16 counter: counter-screen for ROR gamma inhibitors: Gal4-VP16 reporter; Drosophila S2 Gal4-VP16 UAS-luciferase, luminescence, 20 h; Potency, µM (top dose mostly 53.6 µM), hits mostly inhibitors; actives 3.5% (n = 310,000); AID 2546;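 note: Gal4-VP16 expression switched on by copper sulfate through the metallothionein promoter; nearly all actives have a fitted effect of over 50% in size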
RORg inh: blocks mouse ROR gamma transcriptional activity; Drosophila S2 Gal4-RORgamma UAS-luciferase reporter, 20 h; Potency, µM (highest dose often 53.6 µM), hits mostly inhibitors; P51450; actives 5.4% (n = 310,000); AID 2551; note: nearly all actives have a fitted effect of over 60% in size
Target sequence (P51450 whole entry, looked up, the tested form may be a part): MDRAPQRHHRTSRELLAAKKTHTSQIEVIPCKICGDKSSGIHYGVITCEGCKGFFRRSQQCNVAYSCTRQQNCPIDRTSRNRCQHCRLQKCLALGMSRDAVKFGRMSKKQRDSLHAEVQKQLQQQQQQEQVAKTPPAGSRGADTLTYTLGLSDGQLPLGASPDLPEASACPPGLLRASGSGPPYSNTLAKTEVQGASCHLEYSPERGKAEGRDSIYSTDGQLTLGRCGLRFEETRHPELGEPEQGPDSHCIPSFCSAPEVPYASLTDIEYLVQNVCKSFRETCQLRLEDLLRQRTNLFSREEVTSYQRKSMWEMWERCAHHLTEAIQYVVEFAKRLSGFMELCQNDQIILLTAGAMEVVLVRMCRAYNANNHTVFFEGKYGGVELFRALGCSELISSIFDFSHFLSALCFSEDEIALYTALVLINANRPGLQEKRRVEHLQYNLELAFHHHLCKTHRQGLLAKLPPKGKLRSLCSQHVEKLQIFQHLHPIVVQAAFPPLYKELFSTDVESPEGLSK
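Compounds are pin-transferred onto Drosophila Schneider cells expressing a copper-inducible Gal4–ROR gamma transactivation domain fusion. After 1 hr, copper sulfate is added to 700 uM final; luciferase is read 20 hr later.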
LDHA block: LDHA (human) enzyme inhibition; purified LDHA, NADH/diaphorase-resazurin fluorescence; stronger effect = lower value; P00338; AID 1347041; actives 0.15% (n = 480,000); activity change, % (values are at about 110 or 230 µM); in the data active = activity change below about -30%; inconclusive = mostly about -25% to -30%
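Resorufin fluorescence (ex540/em590), read at 0 and 20 min after diaphorase/resazurin addition, reports the NADH left after a 5 min room-temperature reaction of 2 nM human LDH5 with 0.06 mM NADH and 0.2 mM pyruvate.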
IL-1B inflam inh: blocks inflammasome-driven IL-1 beta release | activity change, % at 57.5 µM | actives 4.7% (n = 360,000) | THP-1 LPS/ATP IL-1B secretion, AlphaLISA, 16 h; stronger effect = lower value; in the data active = activity change below about -50%; inconclusive = mostly about -30% to -49%
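Secreted IL-1B measured by AlphaLISA bead assay after 16 h compound exposure of THP-1 cells; compounds (final up to 57.5 uM) added 1 h before LPS (250 ng/mL) and ATP (1.25 mM) stimulation; lower signal means less secretion.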
DT40 TDP1 CPT: growth inhibition of DT40 Tdp1-/-;hTDP1 cells with camptothecin (screen for TDP1 inhibitors); chicken DT40 Tdp1-/-;hTDP1 cells + 20 nM CPT, ATP luminescence, 48 h; Potency, µM (highest dose often 46.2 µM), hits mostly inhibitors; actives 12% (n = 420,000); AID 686979; note: nearly all actives have a fitted effect of over 55% in size
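Chicken DT40 Tdp1-/- cells complemented with human TDP1, 400 cells/well, exposed to compounds plus 20 nM camptothecin for at least 48 h at 37 C; viability read as ATP content by CellTiter-Glo luminescence.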
Large screens that a line does not name were inactive. Shown are actives, neighbours in structure and some others; about 18% of the full set was active somewhere. Unless noted, calls come from the whole dose curve; as a rule, active = well fitted curve in the direction sought with a large enough effect; inconclusive = small, poorly fitted or top-dose-only effect, or another doubt; inactive = no such curve, though single readings can be large; an effect the other way counts as inactive or inconclusive.

Cc1cccc(Nc2nc(N)c([N+](=O)[O-])c(NCCO)n2)c1	TDP1 cell noCPT inconclusive, DT40 TDP1 CPT inconclusive
CNc1nnc(-c2ccc(N(C)C)cc2)s1	VP16 counter 8.91µM, RORg inh inconclusive
CC1(Br)C(Sc2ccccc2[N+](=O)[O-])=Nc2ccccc21 (stereo not drawn)	TDP1 cell noCPT 23µM, DT40 TDP1 CPT 21µM (no result: VP16 counter, RORg inh)
COc1ccccc1NC(=O)C(Cc1ccccc1)NS(=O)(=O)c1ccc2c(c1)c(=O)n(C)c(=O)n2C (stereo not drawn)	TDP1 cell noCPT inconclusive, DT40 TDP1 CPT 23µM (no result: VP16 counter, RORg inh, IL-1B inflam inh)
Cc1ccccc1CN1CCN(CC(=O)NCCCN2CCN(c3ccc(F)cc3)CC2)C1=O	TDP1 cell noCPT 13µM, VP16 counter inconclusive, RORg inh inconclusive, IL-1B inflam inh inconclusive, DT40 TDP1 CPT 16.4µM
Cc1nc2ccccc2c(C)c1C(=O)c1ccc(Cl)cc1	none (no result: TDP1 cell noCPT, VP16 counter, RORg inh, IL-1B inflam inh, DT40 TDP1 CPT)
CSc1nnc(NC(=O)c2cc(=O)c3cc(Cl)cc(Cl)c3o2)s1	none (no result: TDP1 cell noCPT, VP16 counter, RORg inh, IL-1B inflam inh, DT40 TDP1 CPT)
COc1ccc(C2C=C(c3ccc(Cl)cc3)Nc3nnnn32)c(OC)c1OC (stereo not drawn)	none (no result: TDP1 cell noCPT, VP16 counter, RORg inh, IL-1B inflam inh, DT40 TDP1 CPT)
Cc1cc(C)cc(-n2ncc3c(=O)n(CC(O)COc4ccc(F)cc4)cnc32)c1 (stereo not drawn)	none (no result: TDP1 cell noCPT, VP16 counter, RORg inh, IL-1B inflam inh, DT40 TDP1 CPT)
Cc1cc(NC(=O)c2ccc3[nH]c(C)c(C)c3c2)ccn1	TDP1 cell noCPT 25.9µM, IL-1B inflam inh -58.2, DT40 TDP1 CPT 20.6µM
COc1ccc(CCN(C)C(=O)Cc2ccc(-c3ccccc3)cc2)cc1OC	TDP1 cell noCPT 16µM, VP16 counter inconclusive, IL-1B inflam inh -55, DT40 TDP1 CPT 18µM
CSc1ncccc1C(=O)OCC(=O)Nc1ccc(C)c(S(=O)(=O)N2CCOCC2)c1	TDP1 cell noCPT 13µM, DT40 TDP1 CPT inconclusive (no result: VP16 counter, RORg inh)
O=C(CSc1nc2ccc([N+](=O)[O-])cc2[nH]1)NC1CCCCCC1	TDP1 cell noCPT inconclusive, VP16 counter inconclusive, RORg inh inconclusive, IL-1B inflam inh -84
COCCNc1nc2cc(-c3ccc(F)cc3)sc2c(=O)n1C	none (no result: VP16 counter, RORg inh)
COc1ccc(N2CCN(C(=O)CCNC(=O)c3ccc(C(C)(C)C)cc3)CC2)cc1	TDP1 cell noCPT inconclusive, DT40 TDP1 CPT 18.4µM
COc1ccc(NS(=O)(=O)c2cccc3ccccc23)cc1	TDP1 cell noCPT inconclusive, DT40 TDP1 CPT inconclusive (no result: VP16 counter, RORg inh)
O=C(COc1ccc(S(=O)(=O)NC2CCCC2)cc1)NCc1ccccn1	none (no result: TDP1 cell noCPT, VP16 counter, RORg inh, IL-1B inflam inh, DT40 TDP1 CPT)
O=C(OCc1ccc(C(F)(F)F)cc1)c1cc2c(cc1[N+](=O)[O-])OCCO2	none (no result: TDP1 cell noCPT, VP16 counter, RORg inh, IL-1B inflam inh, DT40 TDP1 CPT)
COc1ccc(OC)c(NC(=O)Cn2ccc3cc(OC)ccc32)c1	none (no result: TDP1 cell noCPT, VP16 counter, RORg inh, IL-1B inflam inh, DT40 TDP1 CPT)
CC[N+](CC)(CC)c1ccc(/C=C/c2ccnc3ccccc23)cc1	TDP1 cell noCPT 0.32µM, DT40 TDP1 CPT 0.4µM (no result: VP16 counter, RORg inh, LDHA block, IL-1B inflam inh)
COc1ccccc1-c1cc(NCc2ccccc2)ncn1	TDP1 cell noCPT 5.8µM, DT40 TDP1 CPT 6.5µM (no result: LDHA block, IL-1B inflam inh)
Cc1cccc(-n2c3nc(=O)[nH]c(=O)c-3cc3c(Cl)cccc32)c1C	TDP1 cell noCPT 0.58µM, DT40 TDP1 CPT 0.82µM (no result: VP16 counter, RORg inh, IL-1B inflam inh)
CC(=O)Nc1ccc(S(=O)(=O)NCCC(=O)Nc2cccc(Cl)c2)cc1	none
O=C(C[C@H]1C(=O)N(CCc2ccccc2)C[C@@H]1Cc1ccccc1)Nc1ccccc1	TDP1 cell noCPT 15.8µM, DT40 TDP1 CPT 16.4µM
Cc1cccc(NC(=S)N2CCN(S(=O)(=O)c3cccc(F)c3)CC2)c1	RORg inh 11µM
CCCn1nc(C(=O)Nc2cccc(S(=O)(=O)N(C)C)c2)c2ccccc2c1=O	none (no result: TDP1 cell noCPT, VP16 counter, RORg inh, IL-1B inflam inh, DT40 TDP1 CPT)
O=C(NCCCN1CCCC1)[C@H](CSCc1ccccc1)N1Cc2ccccc2C1=O	TDP1 cell noCPT 29.1µM, DT40 TDP1 CPT inconclusive
COc1ccc(C2CC(=O)Nc3nc(C)[nH]c(=O)c32)cc1OC (stereo not drawn)	none (no result: TDP1 cell noCPT, VP16 counter, RORg inh, IL-1B inflam inh, DT40 TDP1 CPT)
Nc1ccccc1C12CC3CC(CC(C3)C1)C2	none (no result: TDP1 cell noCPT, VP16 counter, RORg inh, IL-1B inflam inh, DT40 TDP1 CPT)
CCCN(CCC)C(=S)NC(=O)c1ccc(-c2ccccc2)cc1	TDP1 cell noCPT inconclusive, VP16 counter 0.126µM, RORg inh 0.501µM, DT40 TDP1 CPT inconclusive
O=C(CSc1nnc(-c2cc3ccccc3cc2O)n1Cc1ccco1)N1CCc2ccccc2C1	TDP1 cell noCPT inconclusive, IL-1B inflam inh -71, DT40 TDP1 CPT inconclusive
O=c1cc(-c2ccc(O)c(O)c2)oc2ccc3ccccc3c12	TDP1 cell noCPT 14.6µM, DT40 TDP1 CPT inconclusive (no result: VP16 counter, RORg inh)

Screening data deposited in PubChem by National Center for Advancing Translational Sciences (NCATS).
